Compounds with a hit are over-represented: about 8.8% of the library has one in this group of screens.
HPGD inh: qHTS Assay for Inhibitors of HPGD (15-Hydroxyprostaglandin Dehydrogenase); 15-hydroxyprostaglandin dehydrogenase [NAD(+)] (Homo sapiens), P15428; purified HPGD, NADH fluorescence kinetic, PGE2 substrate; Potency, µM, inactives show at the highest dose activity change, negative = inhibition, actives largely listed as inhibitors; 150,000 tested, 4.3% active; active = well fitted inhibition curve with a large enough effect, not every such curve was filed as active; inconclusive = small, poorly fitted or top-dose-only effect, or another doubt; inactive = no such curve, though single readings can be large or run the other way; note: % is set by controls: 0 for no effect and ±100 for the full control effect
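20 nM HPGD preincubated 15 min at room temperature with compound in 50 mM Tris-HCl pH 8, 0.01% Tween 20. Started with 1 mM NAD+ and 30 uM prostaglandin E2; NADH fluorescence (360/450 nm) read 5 times over 30-s intervals, last minus first.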
HttQ103 aggreg: qHTS Multiplex Assay to Identify Dual Action Probes in a Cell Model of Huntington: Aggregate Formation (GFP); Potency, µM (series often up to 46.1 µM), inactives show at the highest dose activity change, negative = inhibition, hits mostly inhibitors; AID 1688, 2009; PC12 HttQ103-GFP aggregates, Acumen cytometry, 40 h; 220,000 tested, 1.1% active; note: % is set by controls: 0 for no effect and ±100 for the full control effect; nearly all actives have a fitted effect of over 60% in size
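Aggregate formation scored by laser-scanning cytometer (488 excitation, 500–530 emission) in lysed PC12 cells expressing Q103-GFP after 100 nM tebufenozide induction; library tested in dose series, with ATPLite reagent added in the multiplex.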
LMNA splice mod: qHTS Assay for Modulators of Lamin A Splicing; Potency, µM (series often up to 46.1 µM), without a hit: at the top dose ratio change, negative = inhibition, actives largely listed as inhibitors; HeLa LMNA splicing GFP/RFP minigene ratio, 48 h; 200,000 tested, 0.01% active; AID 1487, 2009; active = well fitted inhibition curve with a large enough effect in the signal ratio, with a control signal flat, not every such curve was filed as active; inconclusive = small, poorly fitted or top-dose-only effect, or effect the other way, or a change in a side signal; the % refers to the signal ratio; note: % is set by controls: 0 for no effect and ±100 for the full control effect
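Read-out is the ratio of GFP to DsRed2 object intensity, acquired by 488 nm laser-scanning cytometry on HeLa lamin A-EGFP minigene reporter cells. Compound incubation 48 hrs at 37 °C in Opti-MEM with 2% FBS; DMSO 0.5% final.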
ALDH1A1 inh: qHTS Assay for Inhibitors of Aldehyde Dehydrogenase 1 (ALDH1A1); AID 1030, 2008; Aldehyde dehydrogenase 1A1 (Homo sapiens), P00352; 220,000 tested, 7.3% active; Purified ALDH1A1, NADH fluorescence, propionaldehyde substrate; Potency, µM (highest dose often 75.3 µM), without a hit: at the highest dose activity, negative = inhibition, actives largely listed as inhibitors; active = well fitted inhibition curve with a large enough effect, not every such curve was filed as active; inconclusive = small, poorly fitted or top-dose-only effect, or another doubt; inactive = no such curve, though single readings can be large or run the other way;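 note: plate controls were no enzyme wells and a reference inhibitor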
Target sequence (P00352 whole entry, looked up): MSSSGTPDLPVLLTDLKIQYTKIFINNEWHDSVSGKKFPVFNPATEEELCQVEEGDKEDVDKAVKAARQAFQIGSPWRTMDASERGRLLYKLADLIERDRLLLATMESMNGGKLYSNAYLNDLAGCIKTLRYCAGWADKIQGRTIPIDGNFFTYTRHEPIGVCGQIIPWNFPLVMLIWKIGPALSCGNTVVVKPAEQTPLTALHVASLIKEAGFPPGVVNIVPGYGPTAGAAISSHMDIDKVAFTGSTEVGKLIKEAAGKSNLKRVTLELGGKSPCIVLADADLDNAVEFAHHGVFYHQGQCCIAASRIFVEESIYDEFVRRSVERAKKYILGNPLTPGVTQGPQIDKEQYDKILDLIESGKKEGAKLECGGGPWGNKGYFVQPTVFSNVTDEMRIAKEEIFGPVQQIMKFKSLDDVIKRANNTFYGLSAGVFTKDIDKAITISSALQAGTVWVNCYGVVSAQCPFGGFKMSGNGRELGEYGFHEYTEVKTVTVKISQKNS
HTT ATP protect: qHTS Multiplex Assay to Identify Dual Action Probes in a Cell Model of Huntington: Cytoprotection (ATP); 230,000 tested, 0.14% active; PC12 HTT-Q103 induced, cytoprotection, ATP luminescence, 40 h; Potency, µM (top dose mostly 56.4 µM), for inactives: cytoprotection (ATP increase), hits mostly activators; AID 1471, 2008; note: % of control where 0% means no effect; nearly all actives have a fitted effect of over 45% in size
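Readout: ATPlite luminescence (ATP level). Model: stable PC12, inducible Htt exon1 Q103-GFP. Inducer: tebufenozide, 100 nM final. Compounds: dose series. No G418 in medium.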
The depositor's hits bear a star; ? = inconclusive; . = not tested or not shown; [ ] = remark or other dose. Unless noted, calls come from the whole dose curve; as a rule, active = well fitted curve in the direction sought with a large enough effect; inconclusive = small, poorly fitted or top-dose-only effect, or another doubt; inactive = no such curve, though single readings can be large; an effect the other way counts as inactive or inconclusive. Potency is the fitted concentration of half-maximal effect.

SMILES	HPGD inh	HttQ103 aggreg	LMNA splice mod	ALDH1A1 inh	HTT ATP protect
CCCCC(=O)Nc1nnc(S(=O)(=O)N(CC)c2cc(C)cc(C)c2)s1	.	.	-1%[46 µM]	.	.
O=c1c(-c2ccco2)[n+]([O-])c2ccccc2n1OCc1ccccc1[N+](=O)[O-]	.	3%	.	14µM*	-25%
Nc1ccc(N(CCO)CCO)cc1	.	-15%[9.22 µM]	9%[46 µM]	16µM*	2%[10 µM]
COc1cccc(OCCCCCCN2CCOCC2)c1	-9%	-18%[9.22 µM]	4%	4µM*	30%
Cc1ccc(C(=O)COC(=O)c2cccs2)cc1	28µM*	-11%	-3%	-10%	2%[10 µM]
COc1ccc(CCNC(=O)Cn2nc(-c3ccc(Cl)cc3)ccc2=O)cc1OC	.	.	-8%[46 µM]	.	.
COC(=O)N1C(c2ccccc2)=Cc2ccccc2C1C1(C(=O)OC)CCCC1=O (stereo not given)	-7%	.	-4%[9.22 µM]	-4%	-43%
Cc1ccc(/C=N/n2c(C3CCCCC3)n[nH]c2=S)s1	11µM*	1%	-9%	-3%	12%[10 µM]
CCS(=O)(=O)c1ccc(NC(=O)c2ccccc2Cl)c(O)c1	-20%	15%	2%	16µM*	13%[10 µM]
O=C(NCCn1cccc1)c1cccc2ccccc12	32µM*	28%	13%	-4%	-19%[0.074 µM]
Cc1noc(C)c1C(=O)N1CCC2(CCCN(c3ccccn3)C2)CC1	-39%	.	.	?	?
Cc1cc(C#N)c(C)n1-c1cc(S(=O)(=O)N2CCOCC2)ccc1N1CCCC1	7.9µM*	5%	19%	4.5µM*	-23%
c1ccc(-c2cc3c(nn2)CCc2nonc2-3)cc1	-19%	-13%	12%	?	-4%[10 µM]
O=C(c1cc2nc(-c3ccc(F)cc3)cc(C(F)(F)F)n2n1)N1CCCCC1c1cccnc1 (stereo not given)	.	8.9µM*	?	14µM*	-46%
COc1ccc(OCc2nn3c(-c4cccc(OC)c4)nnc3s2)cc1	?	16%	5%	5%	-15%[0.074 µM]
COc1cc(/C=N/OCC(=O)Nc2ccc(OC(F)F)cc2)ccc1OCc1ccccc1	-14%	-11%	?	-2%	-6%[10 µM]
O=C(NCCc1csc(-c2ccc(F)cc2)n1)C(=O)Nc1ccc(Cl)cc1	.	.	9%[46 µM]	.	.
c1cncc(Nc2nc(-c3cccs3)cs2)c1	?	2%	-1%	7.9µM*	-15%
Cc1ccc(C)c(N2CCN(c3nnnn3-c3ccccc3)CC2)c1	-6%	-30%	-2%	-12%	-19%
Nc1ccn([C@H]2O[C@@H](COP(=O)(O)O)[C@@H](O)[C@H]2O)c(=O)n1	-1%	.	.	8%[13.5 µM]	-50%[10 µM]
Cc1cc(=O)[nH]c(S/C=C/c2ccccc2)n1	20µM*	4%	-7%	-5%	-83%
Cc1ccc(SCCNS(=O)(=O)c2ccc3c(c2)OCCO3)cc1	-10%	-26%	?	1.4µM*	9%
Cc1cc(=O)oc2cc(O)c(O)cc12	?	.	7%	?	.
Cn1c(SCC(=O)N2c3ccccc3CCc3ccccc32)nnc1-c1cc2ccccc2cc1O	-3%	14%	-8%	?	0%[10 µM]
CCc1ccc2ncc3c(-c4ccc(F)cc4)nn(CC(=O)NCc4ccccc4)c3c2c1	.	.	5%[46 µM]	.	.
SMILES	HPGD inh	HttQ103 aggreg	LMNA splice mod	ALDH1A1 inh	HTT ATP protect
COc1ccc2c(c1)OCC(Cc1ccc(O)c(OC)c1)C2=O (stereo not given)	?	.	.	?	-48%
CCOC(=O)/C(C#N)=C\C1=C(N2CCCC2)CC(C)(C)OC1	-21%	3%	-4%	14µM*	4%[1.9 µM]
CN1CCN(C(=O)c2ccc3c(=O)n(Cc4ccco4)c(=S)[nH]c3c2)CC1	-13%	14%[9.22 µM]	8%	?	-17%
CCOC(=O)c1nn(-c2ccccc2C)c(=O)c2c(N)scc12	.	4%	-2%[9.22 µM]	9.5µM*	-31%
CN1C=C/C(=C\c2cc[n+](C)c3ccccc23)c2ccccc21	.	7.1µM*	.	?	-184%
CCn1c(SCC(=O)N/N=C/c2ccc(C)o2)nnc1-c1ccccc1	?	-11%	-2%	11µM*	-4%[10 µM]
